GAA glycogen – inhibitors or activators of human alpha-glucosidase glycogen cleavage; 0.38% of 300,000 active; recombinant GAA, glycogen substrate, Amplex Red glucose oxidase fluorescence; P10253; Potency, µM (doses to about 76.4 µM), inactives show at the top dose activity change, negative = inhibition, hits mostly inhibitors;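 further: 0% = full enzyme reaction and -100% = no-enzyme basal signal; the screen sought inhibitors and activators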
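Recombinant human enzyme (4 nM); glycogen substrate; 37 C, 40 min, pH 5.0. Readout: coupled glucose oxidase/Amplex Red fluorescence.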
Lamin A splicing – modulators of lamin A splicing | HeLa LMNA splicing GFP/RFP minigene ratio, 48 h | Potency, µM (top dose mostly 46.1 µM), inactives show at the top dose ratio change, negative = inhibition, most hits filed as inhibitors | 0.01% of 200,000 active; active means well fitted inhibition curve with a large enough effect in the signal ratio, with a control signal flat, not every such curve was filed as active; inconclusive means small, poorly fitted or top-dose-only effect, or effect the other way, or a change in a side signal; the % refers to the signal ratio
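S3 HeLa stable clones carrying a lamin A-EGFP splicing minigene plus DsRed2 were seeded at 600 cells/well in Opti-MEM with 2% FBS, pin-dosed and incubated 48 h at 37°C. Acumen cytometry (488 nm) gave the GFP/RFP total-intensity ratio.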
aGlu spleen mod – lysosomal alpha-glucosidase (human) modulation | P10253 | AID 2112 | Potency, µM (top dose mostly 79.9 µM), for inactives: at the highest dose activity change, negative = inhibition, hits mostly inhibitors | 0.006% of 240,000 active | human spleen homogenate, 4-MU-alpha-glucoside fluorescence;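 further: 0% = enzyme with vehicle and -100% = no enzyme basal signal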
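Compounds were titrated against alpha-glucosidase in spleen homogenate at pH 5.0, with 1 mM 4-methylumbelliferyl substrate for 40 min at 37 C. Reactions were quenched with pH 10 NaOH/glycine and fluorescence measured.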
GAA inh – inhibitors of human lysosomal alpha-glucosidase; P10253; Potency, µM (series often up to 76.9 µM), without a hit: at the highest dose activity change, negative = inhibition, actives largely listed as inhibitors; 0.005% of 200,000 active; purified human GAA, 4-MU-alpha-glucoside fluorescence; AID 1466;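 further: plate controls were uninhibited enzyme wells for no effect and no-enzyme background for full effect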
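Fluorogenic assay: 4 nM human alpha-glucosidase with 400 uM 4-methylumbelliferyl-alpha-D-pyranoside in 50 mM citrate/phosphate, 0.005% Tween-20, pH 5.0, 20 min at room temperature. Compounds tested up to 77 uM; AC50 from Hill fits.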
N370S GC mod – inhibits or activates N370S mutant glucocerebrosidase; P04062; N370S GC spleen homogenate, 4MU-glucoside fluorescence; Potency, µM (top dose mostly 59.4 µM), inactives show at the top dose activity change, negative = inhibition, hits mostly inhibitors; 0.092% of 330,000 active; AID 2101;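 further: 0% = full enzyme activity and -100% = no enzyme basal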
Numbers without * were called inactive; u = inconclusive; x = no result shown; [ ] = another dose, or the depositor's remark. Rows were chosen to be rich in hits. Some 0.41% of all compounds tested hit in one or more screens of this group. Unless noted, the call rests on the fitted dose curve; in most records, active means well fitted curve in the direction sought with a large enough effect; inconclusive means small, poorly fitted or top-dose-only effect, or another doubt; inactive means no such curve, though single readings can be large; an effect the other way counts as inactive or inconclusive. Unless noted, on the % scale 0 is the no-effect control and ±100 the full control effect; potency means the concentration at half of the fitted maximal effect.

SMILES	GAA glycogen	Lamin A splicing	aGlu spleen mod	GAA inh	N370S GC mod
O=C(CSc1nc2ccccc2n1Cc1cccc(Cl)c1)N1CCN(c2ccc(F)cc2)CC1	-4%[76.3 µM]	x	x	x	x
CN=c1scc(-c2ccc(F)cc2)n1/N=C/c1ccc(O)c(O)c1	5.6µM*	x	-1%	-9%	7%
Cc1ccc(Nc2c(-c3ccco3)nc3ccccn23)cc1	u	-25%	-6%	11%	2%
O=C(Nc1cccc(C(=O)N2CCN(c3ccc(Cl)cc3)CC2)c1)c1nsc2ccccc12	x	-9%[46 µM]	x	x	x
Cc1cc(=O)c2c(O)c3c(O)cc(O)c4c5c(O)cc(O)c6c(O)c7c(=O)cc(C)c8c1c2c(c34)c(c65)c78	x	x	-4%	x	-6%
Cc1ccc(-n2ncc(C(=O)Nc3ccc4c(c3)OCCO4)c2C2CCN(C(=O)OC(C)(C)C)CC2)cc1C	x	-4%[46 µM]	x	x	x
Cc1cc(Nc2nc3c(c(=O)n(C)c(=O)n3C)n2C)n(-c2ccc(Cl)cc2)n1	25µM*	-12%	2%	-19%	-40%
COc1ccc(-c2cc(Nc3ccccc3NC(=O)C(F)(F)F)n(CCC#N)n2)cc1	35µM*	-8%	-3%	-1%	11%
Cc1ccc(N2CC(NC(=O)c3ccc(S(=O)(=O)N4CCCC4)cc3)CC2=O)cc1C (centres undefined)	x	0%[46 µM]	x	x	x
COc1cc(CNCCc2c[nH]c3ccccc23)ccc1OCc1ccc(F)cc1	2%	-4%	-5%	-2%	16µM*
Cc1ccc2oc(C(=O)Nc3ccc(S(=O)(=O)N4CCCCC4C)cc3)cc(=O)c2c1 (centres undefined)	7.1µM*	x	x	x	x
COc1cc(OC)c2c(c1C(CCN1CCOCC1)c1ccc(N(C)C)cc1)OC(=O)CC2c1ccc(N(C)C)cc1 (centres undefined)	1%	x	-7%	x	10µM*
Nc1ccc(Nc2ccccc2)c(Cl)c1	35µM*	7%	-5%	0%	-23%
Oc1ccccc1N1CCN(c2nc(-c3cccs3)nc3ccccc23)CC1	40µM*	x	6%	x	4.5µM*
Cc1cnc(C(=O)OCC(=O)C23CC4CC(CC(C4)C2)C3)cn1	1%[76.3 µM]	x	x	x	-10%
Cc1ccsc1/C=N/Nc1nc2ccccc2[nH]1	6.3µM*	-13%	0%	-7%	-15%
O=c1cc(N2CCOCC2)oc2c(-c3ccccc3)cccc12	x	16µM*	-1%	x	16%
Fc1ccc(CNc2nc(-c3ccccc3)nc3ccccc23)cc1	-8%	u	-11%	-3%	14µM*
N#Cc1cccc(CS(=O)(=O)c2nnnn2C2CCCCC2)c1	x	x	1%	x	10%
Cc1cc(O)c(NC(=O)c2ccco2)cc1C	11µM*	-8%	-15%	-5%	7%
O=C(/C=C/C#Cc1cccc(NS(=O)(=O)c2ccccc2)c1)NO	x	x	1%	x	-12%
COc1ccc(N(CC(=O)Nc2cccc(Cl)c2)S(=O)(=O)c2c(C)[nH]c(=O)[nH]c2=O)cc1	-1%[76.3 µM]	x	x	x	x
Cc1ccc(-n2cc(CN(C)Cc3nccn3C)c(-c3ccc(F)cc3)n2)cc1	-18%	x	2%	u	u
COc1ccc(/C=C2\SC(=S)N(C(C)C(=O)NC3C=CS(=O)(=O)C3)C2=O)cc1 (centres undefined)	-4%[76.3 µM]	x	x	x	u
NC(=S)N/N=C1/CCSc2ccc3ccccc3c21	28µM*	u	-7%	-15%	u
SMILES	GAA glycogen	Lamin A splicing	aGlu spleen mod	GAA inh	N370S GC mod
Oc1ccc(Nc2ncnc3ccccc23)cc1	22µM*	x	x	x	-13%
O=C1NC(=O)/C(=C\c2ccc(O)cc2O)S1	2.8µM*	-17%[46 µM]	-14%	u	-14%
CCOC(=O)C1=C(c2ccccc2)NC(N)=NC1c1ccc(OCc2ccc(C(=O)OC)cc2)cc1 (centres undefined)	-7%	x	-16%	x	11µM*
CCC1CN(C(=O)Nc2cccc3c2CCCC3)c2cc(C)ccc2O1 (centres undefined)	-6%[76.3 µM]	5%[46 µM]	x	x	x
OC1OC[C@H](O)[C@@H](O)[C@@H]1O (some centres undefined)	x	x	-15%	x	-2%
COc1ccc(-c2n[nH]c(C)c2-c2ccc(Cl)cc2)c(O)c1	-10%	6%[0.0737 µM]	-10%	-1%	x
COCCCNC(=O)CNC(=O)c1cn(-c2ccccc2OC)c(=O)c2ccccc12	-4%	3%[9.22 µM]	8%	-1%	-5%
O=C(NC1CCCC1)C(c1ccncc1)N(Cc1cccs1)C(=O)c1csnn1 (centres undefined)	20µM*	-2%	5%	-10%	2%
CCOC(=O)c1[nH]c2ccc(OC)cc2c1NS(=O)(=O)c1ccc(OC)cc1OC	13µM*	6%	-11%	-1%	9%
Oc1ccc(Nc2nc(NCC3CCCO3)c3ccccc3n2)cc1 (centres undefined)	u	u	1%	-3%	-11%
CC(=O)Nc1cc(OC(C)=O)c2nonc2c1OC(C)=O	16µM*	u	-7%	-5%	-6%
Cc1ccc2c(CC(=O)Nc3ccc(S(=O)(=O)N4CCCCC4)cc3)coc2c1	-14%[76.3 µM]	x	x	x	x
COc1cc2oc(-c3ccc(O)cc3)cc(=O)c2c(O)c1OC	-16%	x	2%	x	10µM*
CC(C)Oc1ccc(CNC(=O)CN2C(=O)c3cccnc3Oc3ccc(Cl)cc32)cc1	-8%[76.3 µM]	-14%[46 µM]	x	x	x
C/C(CC(=O)Nc1cc(Cl)ccc1Cl)=N\NC(N)=S	9.9µM*	u	-5%	1%	-2%
COc1ccc(OC)c(NC(=O)NC2(C(F)(F)F)Oc3ccccc3O2)c1	35µM*	-5%	2%	0%	7%
CCOC(=O)c1cc(-c2ccccc2)n(CCC(=O)Nc2ccc(C(F)(F)F)cc2)c1C	x	-4%[46 µM]	x	x	x
CCn1ccnc1CN(C)Cc1cn(-c2cc(C)ccc2C)nc1-c1ccccc1	6%	x	-3%	x	14µM*
Cc1ccc2[nH]c(C)c(/C=N/Nc3nc4ccccc4s3)c2c1	16µM*	15%	-13%	-1%	15%[12.8 µM]
Cc1nonc1C(=O)N/N=C/c1ccc(O)c(O)c1	7.9µM*	-11%	-6%	0%	7%
Cc1ccc2c(c1)N(CCCC(=O)NCc1cccc(F)c1)C(=O)CO2	45µM*	x	x	x	x
Cc1ccc(S(=O)(=O)Nc2cc3c(cc2C)n(C)c(=O)c(=O)n3C)cc1	x	21%[46 µM]	x	x	x
COc1ccc(NS(=O)(=O)c2ccc3c(c2)n(C)c(=O)n3C)cc1	12%	19%	1%	-13%	0%
Oc1ccc(/C=N/NC(=S)NCc2ccco2)cc1	28µM*	4%	-3%	-2%	-7%[12.8 µM]
CC(=O)NC(=O)Nc1sc(=S)n(C)c1C	u	5%	1%	-9%	-4%
Cc1cc(O)c(C)c2sc(N)nc12	x	x	6%	x	-1%
CCOc1ccc(S(=O)(=O)Nc2cc(Cl)ccc2O)cc1	28µM*	u	-8%	-4%	10%

High-throughput results (PubChem)
